This note sets out measurements from PubChem BioAssay (EPA / NIEHS).

Read-out in experiment [1]: Tissue Factor, F3 (gene 2152)
Kind of experiment: BSK_CASM3C_TissueFactor: BioMAP Diversity Plus: CASM3C Assay for Tissue Factor Biomarker Activity (AID 2283052).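 Also: cell surface tissue factor protein level read by ELISA.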 Conditions: primary human coronary artery smooth muscle cells; actives raise or lower the signal.

Read-out in experiment [2]: Interferon-gamma inducible Protein 10 (IP10), CXCL10 (gene 3627)
The experiment in a line: BSK_hDFCGF_IP10: BioMAP Diversity Plus: hDFCGF Assay for Interferon-gamma inducible Protein 10 (IP10) Biomarker Activity (AID 2283053). Conditions: primary human foreskin fibroblasts; actives raise or lower the signal. The method, boiled down: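 Human foreskin fibroblast primary cells (hDFCGF system) were dosed with chemical and assayed at 24 h; IP-10 measured by ELISA. Activity fitted bidirectionally relative to DMSO negative control as baseline.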

Read-out in experiment [3]: Urokinase-type plasminogen activator receptor (uPAR), PLAUR (gene 5329)
The experiment in a line: BSK_CASM3C_uPAR: BioMAP Diversity Plus: CASM3C Assay for Urokinase-type plasminogen activator receptor (uPAR) Biomarker Activity (AID 2283054).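 Also: cell-surface uPAR protein level quantified by ELISA.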 Conditions: primary human coronary artery smooth muscle cells; actives raise or lower the signal.

Read-out in experiment [4]: Vascular cell adhesion molecule 1 (VCAM1), VCAM1 (gene 7412)
Kind of experiment: BSK_CASM3C_VCAM1: BioMAP Diversity Plus: CASM3C Assay for Vascular cell adhesion molecule 1 (VCAM1) Biomarker Activity (AID 2283055).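 Also: VCAM-1 protein level quantified by ELISA on the cells.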 Conditions: primary human coronary artery smooth muscle cells; actives raise or lower the signal.

Read-out in experiment [5]: Collagen III, COL3A1 (gene 1281)
The experiment in a line: BSK_hDFCGF_CollagenIII: BioMAP Diversity Plus: hDFCGF Assay for Collagen III Biomarker Activity (AID 2283056). Conditions: primary human foreskin fibroblasts; actives raise or lower the signal. A digest of the protocol: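 Human foreskin primary fibroblasts were exposed to test chemicals for 24 h, after which collagen III was quantified by ELISA. Activity was fitted bidirectionally against DMSO as negative control and baseline.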

Read-out in experiment [6]: Epidermal growth factor receptor (EGFR), EGFR (gene 1956)
The experiment in a line: BSK_hDFCGF_EGFR: BioMAP Diversity Plus: hDFCGF Assay for Epidermal growth factor receptor (EGFR) Biomarker Activity (AID 2283057). Conditions: primary human foreskin fibroblasts; actives raise or lower the signal. A digest of the protocol:
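Primary human foreskin fibroblasts were exposed to compound for 24 h, after which cell-surface EGFR was quantified by ELISA. Activity was fitted bidirectionally against the DMSO negative control as baseline.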

Read-out in experiment [7]: Interleukin-8 (IL8), CXCL8 (gene 3576)
The experiment in a line: BSK_hDFCGF_IL8: BioMAP Diversity Plus: hDFCGF Assay for Interleukin-8 (IL8) Biomarker Activity (AID 2283058). Conditions: primary human foreskin fibroblasts; actives raise or lower the signal. A digest of the protocol: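 hDFCGF human dermal fibroblasts; 24 h chemical exposure; IL-8 by ELISA; bidirectional curve fit vs DMSO baseline; gain or loss of signal scored.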

Experiment [8] can be described thus: BSK_hDFCGF_Proliferation: Cell Proliferation Assessment in the BioMAP Diversity Plus: hDFCGF Assay (AID 2283059).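 Also: curves fitted for both rise and fall of signal versus DMSO baseline.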 Conditions: primary human foreskin fibroblasts. A digest of the protocol:
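Total protein read at 560 nm after 0.1% SRB staining of TCA-fixed human skin fibroblasts, […]. Activity is fitted in both directions relative to DMSO as baseline.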

Read-out in experiment [9]: Macrophage colony-stimulating factor (MCSF), CSF1 (gene 1435)
Kind of experiment: BSK_hDFCGF_MCSF: BioMAP Diversity Plus: hDFCGF Assay for Macrophage colony-stimulating factor (MCSF) Biomarker Activity (AID 2283060). Conditions: primary human foreskin fibroblasts; actives raise or lower the signal. A digest of the protocol:
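Human foreskin primary fibroblasts were treated with test chemical for 24 h, and M-CSF was then measured by ELISA. Data were fitted bidirectionally against DMSO as the negative control and activity baseline.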

A short description of experiment [10]: BSK_hDFCGF_SRB: Viability Assessment in the BioMAP Diversity Plus: hDFCGF Assay (AID 2283061).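 Also: cells exposed to compound for 24 h before the read.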 Conditions: primary human foreskin fibroblasts. The method, boiled down:
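Human foreskin primary fibroblasts were treated with compound and assessed 24 h after dosing. Total protein was measured by sulforhodamine B staining (0.1% SRB after 10% TCA fixation, 560 nm read) as a cytotoxicity marker, with bidirectional fitting against DMSO baseline.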

Read-out in experiment [11]: TIMP metallopeptidase inhibitor 1 (TIMP1), TIMP1 (gene 7076)
The experiment in a line: BSK_hDFCGF_TIMP1: BioMAP Diversity Plus: hDFCGF Assay for TIMP metallopeptidase inhibitor 1 (TIMP1) Biomarker Activity (AID 2283062). Conditions: primary human foreskin fibroblasts; actives raise or lower the signal. A digest of the protocol:
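Primary human foreskin fibroblasts in the hDFCGF system were dosed with compound for 24 h, then TIMP-1 was measured by ELISA. Activity was fitted bidirectionally relative to DMSO control; parallel SRB staining assessed cytotoxicity.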

Read-out in experiment [12]: Monokine induced gamma interferon (MIG), CXCL9 (gene 4283)
Kind of experiment: BSK_hDFCGF_MIG: BioMAP Diversity Plus: hDFCGF Assay for Monokine induced gamma interferon (MIG) Biomarker Activity (AID 2283063). Conditions: primary human foreskin fibroblasts; actives raise or lower the signal. A digest of the protocol:
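ELISA read-out of MIG from primary human dermal fibroblasts 24 h post-dosing. Gain or loss of signal fitted bidirectionally, DMSO as baseline.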

Read-out in experiment [13]: Matrix Metallopeptidase 1 (MMP1), MMP1 (gene 4312)
Kind of experiment: BSK_hDFCGF_MMP1: BioMAP Diversity Plus: hDFCGF Assay for Matrix Metallopeptidase 1 (MMP1) Biomarker Activity (AID 2283064). Conditions: primary human foreskin fibroblasts; actives raise or lower the signal. A digest of the protocol: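 hDFCGF primary fibroblasts (human foreskin); chemical added; 24 h; MMP1 by ELISA; bidirectional fit vs DMSO.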

Read-out in experiment [14]: Vascular cell adhesion molecule 1 (VCAM1), VCAM1 (gene 7412)
Kind of experiment: BSK_hDFCGF_VCAM1: BioMAP Diversity Plus: hDFCGF Assay for Vascular cell adhesion molecule 1 (VCAM1) Biomarker Activity (AID 2283065).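 As to AC50: VCAM-1 protein level quantified by ELISA after 24 h chemical exposure.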 Conditions: primary human foreskin fibroblasts; actives raise or lower the signal. The method, boiled down: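 Primary human foreskin fibroblasts (hDFCGF system) were dosed with chemical and VCAM-1 was measured by ELISA 24 h later. Bidirectional curve fitting used DMSO as negative control and activity baseline.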

Read-out in experiment [15]: Plasminogen activator inhibitor-1 (PAI1), SERPINE1 (gene 5054)
Kind of experiment: BSK_hDFCGF_PAI1: BioMAP Diversity Plus: hDFCGF Assay for Plasminogen activator inhibitor-1 (PAI1) Biomarker Activity (AID 2283066). Conditions: primary human foreskin fibroblasts; actives raise or lower the signal. The method, boiled down:
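Human foreskin fibroblasts in the hDFCGF system were dosed with compound for 24 h; PAI-1 was quantified by ELISA. Bidirectional curve fitting used DMSO as negative control and baseline.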

Read-out in experiment [16]: Intercellular Adhesion Molecule 1 (ICAM1), ICAM1 (gene 3383)
Kind of experiment: BSK_KF3CT_ICAM1: BioMAP Diversity Plus: KF3CT Assay for Intercellular Adhesion Molecule 1 (ICAM1) Biomarker Activity (AID 2283067). Conditions: primary human keratinocytes with fibroblasts; actives raise or lower the signal. The method, boiled down: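 Human keratinocyte plus foreskin fibroblast primary co-culture was exposed to chemical for 24 h. ICAM-1 was then quantified by ELISA, and the data were fit bidirectionally against DMSO as the negative control and baseline.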

Read-out in experiment [17]: Interferon-gamma inducible Protein 10 (IP10), CXCL10 (gene 3627)
Kind of experiment: BSK_KF3CT_IP10: BioMAP Diversity Plus: KF3CT Assay for Interferon-gamma inducible Protein 10 (IP10) Biomarker Activity (AID 2283068). Conditions: primary human keratinocytes with fibroblasts; actives raise or lower the signal. A digest of the protocol: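 Human keratinocyte plus foreskin fibroblast primary co-culture exposed to test chemical for 24 h; IP-10 measured by ELISA. Concentration-response fitted bidirectionally against DMSO control as baseline.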

Experiment [18] can be described thus: BSK_KF3CT_SRB: Viability Assessment in the BioMAP Diversity Plus: KF3CT Assay (AID 2283069).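 Also: fitted for both signal gain and loss against DMSO baseline.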 Conditions: primary human keratinocytes with fibroblasts. A digest of the protocol: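 Keratinocytes co-cultured with foreskin fibroblasts (human primary); chemical added, 24 h; fix 10% TCA, stain 0.1% SRB, A560. Bidirectional fit vs DMSO.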
Read-out in experiment [19]: Interleukin-1 alpha (IL1a), IL1A (gene 3552)
Kind of experiment: BSK_KF3CT_IL1a: BioMAP Diversity Plus: KF3CT Assay for Interleukin-1 alpha (IL1a) Biomarker Activity (AID 2283070). Conditions: primary human keratinocytes with fibroblasts; actives raise or lower the signal. A digest of the protocol:
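Chemicals were dosed onto co-cultured human keratinocytes and foreskin fibroblasts, IL-1a was quantified by ELISA at 24 h, and activity was fitted in both directions relative to DMSO controls.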

Read-out in experiment [20]: TIMP metallopeptidase inhibitor 2 (TIMP2), TIMP2 (gene 7077)
Kind of experiment: BSK_KF3CT_TIMP2: BioMAP Diversity Plus: KF3CT Assay for TIMP metallopeptidase inhibitor 2 (TIMP2) Biomarker Activity (AID 2283071). Conditions: primary human keratinocytes with fibroblasts; actives raise or lower the signal. A digest of the protocol: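 Human primary keratinocyte/foreskin fibroblast co-culture dosed with chemical and sampled at 24 h. TIMP-2 levels quantified by ELISA; bidirectional fitting against DMSO negative control as baseline.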

By AC50 is commonly meant the concentration at which the activity in the assay is half-maximal.

Activity calls are given as the source filed them. The calls were made as follows: active = hit-call score of the fitted dose curve at least 0.9, where 1 is the maximum; inactive = score below 0.9.

Consider `ClC1=C(Cl)C2(Cl)C3C(Cl)C=CC3C1(Cl)C2(Cl)Cl` (stereo not given), for which the AC50 was 29.3 µM (active) in experiment [1]; 8.86 µM (active) in experiment [2]; 31.8 µM (active) in [3]; 30.2 µM (active) in experiment [4]; 6.97 µM (active) in experiment [5]; 11.4 µM (active) in experiment [7]. Besides, the AC50 in experiment [8] is 10.3 µM (active); in experiment [9], 9.47 µM (active); in experiment [10], 11.2 µM (active); in experiment [11], 9.82 µM (active); in experiment [12], 10.6 µM (active); in [13] it was 13.4 µM (active). Moreover, the concentration at half-maximal activity (AC50) was 8.26 µM (active) in experiment [14]; 9.78 µM (active) in [15]; 30.2 µM (active) in [16]; 15.3 µM (active) in [17]; 28.6 µM (active) in [18]; 27.3 µM (active) in [19]. Further, the AC50 in experiment [20] was 24.6 µM (active). Moreover, in experiment [6], the result was inactive.

Regarding `c1ccc2c(c1)-c1cccc3cccc-2c13`, the result in [1], in experiment [2], in [3], in experiment [4], in experiment [6] and in [7] was inactive. The outcome in [9], in [10], in [11], in experiment [12], in [13] and in [14] was inactive. Besides, the result in experiment [15], in experiment [16], in experiment [17], in experiment [18], in [19] and in [20] was inactive. Also, the half-maximal activity concentration (AC50) is 16.4 µM (active) in experiment [5] and 23.7 µM (active) in experiment [8].

For `c1ccc(C2CO2)cc1` (stereo not given), the outcome in [1], in experiment [2], in experiment [3], in experiment [4], in experiment [5] and in [6] was inactive. For the same compound, the outcome in [7], in [8], in experiment [9], in [10], in experiment [11] and in experiment [12] was inactive. The outcome in experiment [13], in [14], in [15], in [16], in [17] and in experiment [18] was inactive. Moreover, the result in experiment [19] and in experiment [20] was inactive.

With `CC(C)COC(=O)c1ccccc1C(=O)OCC(C)C`, the outcome in [1], in [3], in [4], in experiment [6], in experiment [7] and in [8] was inactive. Also, the outcome in experiment [10], in [11], in experiment [12], in experiment [13], in experiment [15] and in [16] was inactive. Also, the result in experiment [17], in [18], in experiment [19] and in experiment [20] was inactive. The AC50 in experiment [2] is 30.3 µM (active); in [5] it was 23.9 µM (active); in [9], 14.4 µM (active); in experiment [14] it was 20 µM (active).

On to `CCC(C)c1ccc(O)cc1` (stereo not given), for which the result in [1], in [2], in [3], in experiment [4], in experiment [5] and in experiment [6] was inactive. Further, the outcome in experiment [7], in [8], in experiment [9], in [10], in experiment [11] and in [12] was inactive. The result in experiment [13], in [14], in experiment [15], in [16], in experiment [17] and in experiment [18] was inactive. Besides, the result in experiment [19] and in [20] was inactive.
